Growth data for 38 compounds are collected here from PubChem BioAssay (NCI).

The panel holds about 83,000 compounds, 20% with a hit somewhere; the sample as a whole holds those more often.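 Note: values are percent growth. 100 is the growth of untreated cells, values between 100 and 0 indicate rising inhibition; between -100 and 0 indicates cell death.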 The source made the active and inactive calls. Rule for the calls: active = growth percent below 10; inactive = the rest.

The test system of the first test is MOLT-4 leukemia. As to the kind of experiment: NCI-60 one-dose screen, 48 h (100 = growth as untreated, 0 = no growth, -100 = all killed). Particulars: 10 µM unless noted.
In the case of `O=C(Nc1ccc(Oc2ccc(F)cc2)c(Cl)c1)c1cccnn1`, the growth was 59.8% (inactive).

Take `Cc1ccc2c(n1)C(=O)C(Cl)=C(Nc1ccc(N3CCN(C)CC3)cc1)C2=O`: the growth was -25.6% (active).

Take `c1cc2ccc1CNCCN1CCNCc3ccc(cc3)Oc3ccc(cc3)CNCCN(CCNCc3ccc(cc3)O2)CCNCc2ccc(cc2)Oc2ccc(cc2)CNCC1`: the growth was -45.4% (active).

For `Cc1ccc(-c2cn(C/C=C3\C=CN(S(=O)(=O)c4ccccc4)CC3)nn2)cc1`, the growth was 106% (inactive).

As to `CCCCCCCCN(CCCCCCCC)CC(O)c1ccc(Cl)c(C)c1Cl` (stereo not drawn), the growth is 91.4% (inactive).

The test system of the next test is SR leukemia. The test is described as above. Particulars: 10 µM unless noted.
`N#C/C(C(=O)c1ccccc1)=C1/C(=O)Nc2ccc(F)cc21`: the growth is 118% (inactive).

For `C=C(C)[C@@H]1CC[C@]2(C(=O)NCCCN)CC[C@]3(C)[C@H](CC[C@@H]4[C@@]5(C)CC[C@H](O)C(C)(C)[C@@H]5CC[C@]43C)[C@@H]12`, the growth is 23.7% [100 µM] (inactive).

As to `O=C1/C(=C\c2cn(CC(O)CN3CCCCC3)c3ccccc23)c2ccccc2N1c1c(Cl)cccc1Cl` (stereo not drawn), the growth was -13% (active).

Turning to `COc1ccc(OC)c([N+](=O)[O-])c1C(=O)CNC(C)=O`, the growth was 118% (inactive).

Take `Nc1cccc2c1C(=O)c1cccc(NC(=O)c3ccccc3)c1C2=O`: the growth was 15.1% (inactive).

For `CCNc1cc2c(cc1Br)-c1ccccc1C2=O`, the growth was 91.6% (inactive).

As to `CCOc1cccc2c(NC(C)CCCN(CC)CC)c(C)cnc12` (stereo not drawn), the growth was 96.6% (inactive).

Take `COc1cc(/C=C/C(=O)/C=C/c2ccc(-n3ccnc3C)cc2)ccc1O`: the growth is 17.8% (inactive).

For the compound `COc1cc(-c2nc(SCCC(C)C)nc(Nc3ccccc3)c2C#N)cc(OC)c1OC`, the growth was 79.8% (inactive).

On to `CN(C)C(=S)Sc1ccc([N+](=O)[O-])cc1[N+](=O)[O-]`, for which the growth is 7.64% (active).

For `Nc1ccc(Cl)c([N+](=O)[O-])c1`, the growth was 90.1% (inactive).

In the case of `CCCCCCCCCCCCNC(=S)N/N=C/c1ccccc1O`, the growth is 44% (inactive).

As for `CC1(C)CC[C@]2(C(=O)OC(=O)[C@]34CCC(C)(C)C[C@@H]3C3=CC[C@@H]5[C@@]6(C)CCC(=O)C(C)(C)[C@@H]6CC[C@@]5(C)[C@]3(C)CC4)CC[C@]3(C)C(=CC[C@@H]4[C@@]5(C)CCC(=O)C(C)(C)[C@@H]5CC[C@]43C)[C@H]2C1`, the growth was 65% [100 µM] (inactive).

For `COc1cccc(-c2[nH]c(=S)ncc2C(=O)c2ccccc2)c1`, the growth is 28.3% (inactive).

As to `O=C(N=c1n(-c2ccccc2)nc2n1CCN2C1=NCCN1C(=O)c1ccc(Cl)cc1)c1ccc(Cl)cc1`, the growth was 73.9% (inactive).

Take `COc1cc2c(=O)[nH]c3cc([N+](=O)[O-])ccc3c2cc1[N+](=O)[O-]`: the growth is 32.2% (inactive).

With `NC(=O)CC1C=CCC1` (stereo not drawn), the growth was 106% (inactive).

For the compound `O=C(Nc1cccc2ccccc12)c1cc2ccccc2cc1O`, the growth was 16% (inactive).

`Cc1ccc(N)c(O)c1`: the growth was 112% (inactive).

As to `CCOC(=O)CCC[P+](c1ccccc1)(c1ccccc1)c1ccccc1`, the growth was 59.5% (inactive).

`CCN(CC)c1cc(N)c(Cc2c(N)cc(N(CC)CC)cc2Cl)c(Cl)c1`: the growth is 34.8% (inactive).

As for `CSc1nc(N)c(N=Nc2ccc(S(=O)(=O)Nc3nnc(C)s3)cc2)c(=O)[nH]1`, the growth was 110% (inactive).

Turning to `CC1(C)C(=O)/C(=C\c2cccnc2)C[C@]2(C)[C@H]3CC[C@@H]4[C@H]5[C@H](C(=O)/C=C/c6cccnc6)CC[C@]5(C(=O)O)CC[C@@]4(C)[C@]3(C)CC[C@@H]12`, the growth was 25.8% [100 µM] (inactive).

As for `N#CCCc1c[nH]c2ccccc12`, the growth was 91.5% (inactive).

Take `C[C@@H]1C[C@H]2C(=O)O[C@@H](C)[C@H](NC(=O)[C@H](Cc3cc(F)cc(F)c3)NC(=O)Nc3ccc(C4CC4)cc3F)C(=O)N3CCC[C@H]3C(=O)N3CCCC[C@H]3C(=O)N[C@@H](C)C(=O)N2C1`: the growth is 27.8% (inactive).

With `CCN(CC)CCCC(C)Nc1c2ccc(C)cc2nc2ccc(OC)cc12` (stereo not drawn), the growth was 4.33% (active).

`C#CCNC(=O)CC[C@]1(C)[C@H]2CC[C@@H]3[C@@H]([C@@](C)(O)CCC=C(C)C)CC[C@@]3(C)[C@]2(C)CC[C@H]1C(=C)C`: the growth is 12.8% [100 µM] (inactive).

Consider `CC1(C)CC[C@]2(C(=O)O)CC[C@]3(C)C(=CC[C@@H]4[C@@]5(C)C/C(=C/c6ccco6)C(=O)C(C)(C)[C@@H]5CC[C@]43C)[C@@H]2C1`, for which the growth is 21.7% [100 µM] (inactive).

Turning to `C=C(C)[C@@H]1CC[C@]2(C(=O)O)CC[C@]3(C)[C@H](CC[C@@H]4[C@@]5(C)C/C(=C/c6ccco6)C(=O)C(C)(C)[C@@H]5CC[C@]43C)[C@@H]12`, the growth was 31.9% [100 µM] (inactive).

As for `C[n+]1cccc(NC(=O)c2ccc3ccc4ccc(C(=O)Nc5ccc[n+](C)c5)nc4c3n2)c1`, the growth is 75% (inactive).

Turning to `Cc1ccc(S(=O)(=O)N/N=C2\CC3CCC2(C)C3(C)C)cc1` (stereo not drawn), the growth is 105% (inactive).

With `CCOC(=O)c1nn(C2CCCCO2)c2ccc(NC(=O)Cn3nnc4ccccc43)cc12` (stereo not drawn), the growth was 97.6% (inactive).

Regarding `Cn1cc(-c2nnc(-c3cn(C)c4ncc(Br)cc34)o2)c2ccccc21`, the growth was 52.7% (inactive).

For the compound `O=C(Nc1ccc(Oc2ccc(F)cc2)c(Cl)c1)c1cccnn1`, the growth is 97.6% (inactive).

As to `Cc1ccc2c(n1)C(=O)C(Cl)=C(Nc1ccc(N3CCN(C)CC3)cc1)C2=O`, the growth was -5.05% (active).

With `c1cc2ccc1CNCCN1CCNCc3ccc(cc3)Oc3ccc(cc3)CNCCN(CCNCc3ccc(cc3)O2)CCNCc2ccc(cc2)Oc2ccc(cc2)CNCC1`, the growth was -40.1% (active).

With `Cc1ccc(-c2cn(C/C=C3\C=CN(S(=O)(=O)c4ccccc4)CC3)nn2)cc1`, the growth was 108% (inactive).

For the compound `CCCCCCCCN(CCCCCCCC)CC(O)c1ccc(Cl)c(C)c1Cl` (stereo not drawn), the growth was 52.6% (inactive).
